Measured values from the supplement of paper PMC10849652.
Targets with a hit are over-represented here; the source holds about 8,800 in all. About 0.5% of all pairs of compound and target were hits.

What was measured:
Test in all cases: log2 fold change, soluble protein after heating vs DMSO (PISA); higher = thermal stabilisation; K562 lysate, 10 uM; active = over 0.2 and 3.5 SD of the protein, either way, in both replicates (recomputed)
ibrutinib = compound: C=CC(=O)N1CCC[C@@H](n2nc(-c3ccc(Oc4ccccc4)cc3)c3c(N)ncnc32)C1 [ibrutinib]
How it was run: (§1)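 To prepare the extract, K562 pellets were dounce-homogenised in PBS pH 7.4 with 1 mM MgCl2, giving crude material at 1 mg/mL protein. This was treated with 10 μM compound for 30 min, then heated in aliquots for 3 min over 48°C-58°C before pooling and addition of NP-40 to 0.5% at 4°C. Centrifugation at 21,000xg for 90 min left soluble protein in the supernatant, which TMTpro 16plex LC-MS/MS quantified with equalised channel sums. Results are log-two fold changes in thermal stability compared with solvent controls, from duplicates.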

[1] = compound: CC(=O)c1cnc2ccc(-c3cc(Cl)c(O)c(Cl)c3)nc2c1N[C@H]1CC[C@H](CN(C)C)CC1
How it was run: as §1

ralimetinib = compound: CC(C)(C)Cn1c(N)nc2ccc(-c3[nH]c(C(C)(C)C)nc3-c3ccc(F)cc3)nc21 [ralimetinib]
How it was run: as §1

[2] = compound: CC(C)(O)CC(=O)NCCn1ccc2ncnc(Nc3ccc(Oc4cccc(C(F)(F)F)c4)c(Cl)c3)c21
How it was run: as §1

[3] = compound: CC(C)C1=C2N=C(C=C(N2N=C1)NCC3=CC=CC=C3)NCCCCCCN
How it was run: as §1

[4] = compound: CC1=C(C(CC(=O)N1)C2=CC=C(C=C2)C(F)(F)F)C(=O)NC3=C(C=C4C(=C3)C=NN4)F
How it was run: as §1

[5] = compound: CC1=C(C2=C(C=C1)C(=O)C3=CC=CC=C3N2CCCN)C
How it was run: as §1

[6] = compound: CC1=C(C=C(C=C1)NC(=O)C2=CC(=CC=C2)C(C)(C)C#N)NC3=CC4=C(C=C3)N=CN(C4=O)C
How it was run: as §1

[7] = compound: CC1=C(C=C(C=C1)NC(=O)C2=CC(=CC=C2)N(C)C)NC(=O)C3=CC=C(C=C3)O
How it was run: as §1

[8] = compound: CC1=CC=C(C=C1)SC2=C3C=C(SC3=CN=C2)C(=O)N
How it was run: as §1

Measured: log2 fold change

CDK5 (UniProt Q00535)
active: [1] 0.53
inactive: ibrutinib 0.015 | ralimetinib 0.004 | [2] -0.023 | [3] -0.032 | [4] -0.034 | [5] -0.006 | [6] -0.052 | [7] 0.023 | [8] -0.058

CDC42BPA isoform 6 (UniProt Q5VT25)
Chain of UniProt Q5VT25 (Q5VT25 whole entry, looked up): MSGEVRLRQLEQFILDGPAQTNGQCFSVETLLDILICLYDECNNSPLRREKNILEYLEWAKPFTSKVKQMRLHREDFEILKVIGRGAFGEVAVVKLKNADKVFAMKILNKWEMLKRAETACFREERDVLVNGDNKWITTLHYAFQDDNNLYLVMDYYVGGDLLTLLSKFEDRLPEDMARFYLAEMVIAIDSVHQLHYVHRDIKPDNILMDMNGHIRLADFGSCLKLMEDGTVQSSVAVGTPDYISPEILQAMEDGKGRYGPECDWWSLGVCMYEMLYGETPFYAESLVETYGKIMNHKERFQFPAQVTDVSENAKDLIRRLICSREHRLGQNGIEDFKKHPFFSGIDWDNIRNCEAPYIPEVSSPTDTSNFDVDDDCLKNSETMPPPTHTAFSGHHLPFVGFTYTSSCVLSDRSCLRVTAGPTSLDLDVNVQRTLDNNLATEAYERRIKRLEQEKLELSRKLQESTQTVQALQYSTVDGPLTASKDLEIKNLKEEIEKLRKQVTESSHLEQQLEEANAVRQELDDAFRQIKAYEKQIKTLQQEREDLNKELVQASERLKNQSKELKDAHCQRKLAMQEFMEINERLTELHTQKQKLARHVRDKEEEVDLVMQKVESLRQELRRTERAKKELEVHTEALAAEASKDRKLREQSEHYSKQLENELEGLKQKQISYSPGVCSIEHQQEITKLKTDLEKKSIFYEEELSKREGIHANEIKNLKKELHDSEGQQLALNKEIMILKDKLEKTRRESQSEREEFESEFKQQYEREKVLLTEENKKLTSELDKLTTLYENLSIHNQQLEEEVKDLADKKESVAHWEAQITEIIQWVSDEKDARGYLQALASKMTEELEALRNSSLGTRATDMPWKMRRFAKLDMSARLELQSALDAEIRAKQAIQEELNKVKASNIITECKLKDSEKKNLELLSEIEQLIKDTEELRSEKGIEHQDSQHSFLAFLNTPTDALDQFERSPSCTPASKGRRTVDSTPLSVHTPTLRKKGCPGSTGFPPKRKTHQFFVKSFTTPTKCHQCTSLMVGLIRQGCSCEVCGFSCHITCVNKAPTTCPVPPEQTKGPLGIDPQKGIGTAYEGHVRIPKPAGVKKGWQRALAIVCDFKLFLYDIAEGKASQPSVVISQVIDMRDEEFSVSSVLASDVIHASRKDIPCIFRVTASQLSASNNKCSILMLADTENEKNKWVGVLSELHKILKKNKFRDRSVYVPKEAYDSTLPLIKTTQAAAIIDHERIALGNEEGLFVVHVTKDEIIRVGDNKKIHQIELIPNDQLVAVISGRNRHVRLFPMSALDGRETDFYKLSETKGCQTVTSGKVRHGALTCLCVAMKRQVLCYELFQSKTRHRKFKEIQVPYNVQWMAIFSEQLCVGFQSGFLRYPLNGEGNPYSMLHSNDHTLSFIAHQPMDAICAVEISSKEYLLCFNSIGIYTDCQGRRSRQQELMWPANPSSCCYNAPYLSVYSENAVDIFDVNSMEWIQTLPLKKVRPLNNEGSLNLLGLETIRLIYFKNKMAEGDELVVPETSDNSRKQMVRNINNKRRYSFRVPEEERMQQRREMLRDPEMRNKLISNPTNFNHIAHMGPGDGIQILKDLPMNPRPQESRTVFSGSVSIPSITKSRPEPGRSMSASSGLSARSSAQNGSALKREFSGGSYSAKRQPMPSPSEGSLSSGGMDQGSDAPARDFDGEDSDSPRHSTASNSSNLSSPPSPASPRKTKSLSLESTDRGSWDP
inactive: ibrutinib 0.016 | [1] 0.039 | ralimetinib 0.012 | [2] -0.013 | [3] 0.03 | [4] 0.005 | [5] -0.004 | [6] 0.018 | [7] 0.034 | [8] -0.003

ATE1 isoform 2 (UniProt O95260)
Chain of UniProt O95260 (O95260 whole entry, looked up): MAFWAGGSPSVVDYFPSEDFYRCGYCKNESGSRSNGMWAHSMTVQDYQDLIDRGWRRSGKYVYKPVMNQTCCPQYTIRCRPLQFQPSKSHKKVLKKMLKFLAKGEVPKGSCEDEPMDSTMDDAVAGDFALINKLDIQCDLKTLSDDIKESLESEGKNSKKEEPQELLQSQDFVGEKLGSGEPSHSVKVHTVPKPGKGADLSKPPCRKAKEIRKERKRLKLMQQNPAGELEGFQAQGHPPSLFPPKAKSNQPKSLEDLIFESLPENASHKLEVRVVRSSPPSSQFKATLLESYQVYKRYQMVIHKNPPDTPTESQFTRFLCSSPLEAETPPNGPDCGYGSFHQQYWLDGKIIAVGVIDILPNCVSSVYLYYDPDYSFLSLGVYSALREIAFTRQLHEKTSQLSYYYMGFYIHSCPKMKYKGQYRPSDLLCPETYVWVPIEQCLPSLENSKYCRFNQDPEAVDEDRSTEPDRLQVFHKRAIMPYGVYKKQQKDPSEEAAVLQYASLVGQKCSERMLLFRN
inactive: ibrutinib 0.056 | [1] 0.001 | ralimetinib -0.006 | [2] 0.063 | [3] -0.016 | [4] 0.048 | [5] -0.001 | [6] -0.04 | [7] -0.004 | [8] 0.011

BPHL (UniProt Q86WA6)
inactive: ibrutinib -0.073 | [1] -0.016 | ralimetinib 0.047 | [2] 0.06 | [3] -0.045 | [4] 0 | [5] -0.015 | [6] 0.025 | [7] -0.004 | [8] -0.002

CDK13 (UniProt Q14004)
active: [1] 0.271
inactive: ibrutinib -0.038 | ralimetinib 0.031 | [2] 0.141 | [3] -0.056 | [4] -0.039 | [5] 0.041 | [6] -0.104 | [7] -0.028 | [8] -0.022

CAMK2G isoform 8 (UniProt Q13555)
inactive: ibrutinib 0.036 | [1] 0.173 | ralimetinib -0.022 | [2] 0.009 | [3] -0.001 | [4] -0.019 | [5] 0.073 | [6] -0.03 | [7] 0.05 | [8] -0.027

C18orf25 (UniProt Q96B23)
active: [2] -0.276
inactive: ibrutinib 0.114 | [1] 0.026 | ralimetinib 0 | [3] -0.038 | [4] 0.073 | [5] -0.008 | [6] 0.04 | [7] -0.091 | [8] -0.065

CCAR2 (UniProt Q8N163)
inactive: ibrutinib 0.025 | [1] -0.019 | ralimetinib 0.012 | [2] -0.006 | [3] -0.018 | [4] 0 | [5] 0.01 | [6] 0.003 | [7] 0.015 | [8] -0.005

CDK8 (UniProt P49336)
inactive: ibrutinib 0.006 | [1] 0.097 | ralimetinib -0.041 | [2] -0.011 | [3] -0.073 | [4] -0.058 | [5] 0.095 | [6] 0.088 | [7] 0.016 | [8] 0.16

ATG13 isoform 2 (UniProt O75143)
inactive: ibrutinib 0.01 | [1] 0.011 | ralimetinib -0.003 | [2] -0.018 | [3] 0.004 | [4] 0 | [5] -0.006 | [6] 0.048 | [7] -0.024 | [8] 0.016

CCNA2 (UniProt P20248)
Chain of UniProt P20248 (P20248 whole entry, looked up): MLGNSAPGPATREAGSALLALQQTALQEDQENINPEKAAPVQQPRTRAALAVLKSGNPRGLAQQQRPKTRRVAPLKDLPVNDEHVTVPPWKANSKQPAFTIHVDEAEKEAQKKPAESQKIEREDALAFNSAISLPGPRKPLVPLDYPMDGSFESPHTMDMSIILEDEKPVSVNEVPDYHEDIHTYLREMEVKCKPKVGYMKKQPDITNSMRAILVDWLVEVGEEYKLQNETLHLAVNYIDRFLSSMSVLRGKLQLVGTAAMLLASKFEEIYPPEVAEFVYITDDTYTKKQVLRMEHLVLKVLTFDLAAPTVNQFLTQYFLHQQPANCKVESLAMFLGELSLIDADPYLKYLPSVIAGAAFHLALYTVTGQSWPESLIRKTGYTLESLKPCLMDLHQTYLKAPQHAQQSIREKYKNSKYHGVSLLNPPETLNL
inactive: ibrutinib 0.005 | [1] 0.16 | ralimetinib -0.003 | [2] -0.013 | [3] 0.022 | [4] 0.003 | [5] 0.008 | [6] 0.047 | [7] 0.007 | [8] -0.029

BET1 (UniProt O15155)
inactive: ibrutinib -0.03 | [1] 0.041 | ralimetinib -0.085 | [2] 0.01 | [3] 0.035 | [4] 0.033 | [5] -0.01 | [6] -0.019 | [7] 0.001 | [8] -0.001

ATP2B4 (UniProt P23634)
inactive: ibrutinib 0.06 | [1] -0.026 | ralimetinib -0.056 | [2] -0.029 | [3] -0.018 | [4] 0.033 | [5] -0.034 | [6] 0.089 | [7] 0.051 | [8] -0.003

ATR (UniProt Q13535)
inactive: ibrutinib 0.06 | [1] 0.319 | ralimetinib 0 | [2] -0.037 | [3] 0.016 | [4] -0.015 | [5] -0.031 | [6] 0.032 | [7] 0.039 | [8] -0.053

CHD4 isoform 2 (UniProt Q14839)
inactive: ibrutinib -0.003 | [1] -0.008 | ralimetinib 0.026 | [2] 0.011 | [3] 0.025 | [4] 0.001 | [5] -0.037 | [6] 0.004 | [7] 0.006 | [8] 0.022

CCT6A (UniProt P40227)
inactive: ibrutinib 0.017 | [1] -0.005 | ralimetinib -0.007 | [2] 0.022 | [3] -0.013 | [4] -0.014 | [5] 0.003 | [6] -0.016 | [7] -0.014 | [8] 0.018

C3orf33 (UniProt Q6P1S2)
inactive: ibrutinib -0.045 | [1] -0.084 | ralimetinib 0.17 | [2] 0.012 | [3] -0.001 | [4] 0.046 | [5] -0.031 | [6] 0.117 | [7] -0.205 | [8] 0.008

CASP9 (UniProt P55211)
inactive: ibrutinib -0.039 | [1] -0.06 | ralimetinib 0.04 | [2] -0.06 | [3] -0.017 | [4] 0.01 | [5] -0.003 | [6] -0.01 | [7] 0.011 | [8] -0.012

BCKDK (UniProt O14874)
inactive: ibrutinib 0.048 | [1] 0.049 | ralimetinib 0.137 | [2] -0.017 | [3] -0.001 | [4] -0.048 | [5] 0.004 | [6] -0.088 | [7] 0.067 | [8] 0.059

CHD3 isoform 3 (UniProt Q12873)
inactive: ibrutinib -0.003 | [1] 0.021 | ralimetinib -0.01 | [2] -0.021 | [3] -0.001 | [4] 0.019 | [5] -0.018 | [6] 0 | [7] -0.013 | [8] 0.007

BTAF1 (UniProt O14981)
Chain of UniProt O14981 (O14981 whole entry, looked up): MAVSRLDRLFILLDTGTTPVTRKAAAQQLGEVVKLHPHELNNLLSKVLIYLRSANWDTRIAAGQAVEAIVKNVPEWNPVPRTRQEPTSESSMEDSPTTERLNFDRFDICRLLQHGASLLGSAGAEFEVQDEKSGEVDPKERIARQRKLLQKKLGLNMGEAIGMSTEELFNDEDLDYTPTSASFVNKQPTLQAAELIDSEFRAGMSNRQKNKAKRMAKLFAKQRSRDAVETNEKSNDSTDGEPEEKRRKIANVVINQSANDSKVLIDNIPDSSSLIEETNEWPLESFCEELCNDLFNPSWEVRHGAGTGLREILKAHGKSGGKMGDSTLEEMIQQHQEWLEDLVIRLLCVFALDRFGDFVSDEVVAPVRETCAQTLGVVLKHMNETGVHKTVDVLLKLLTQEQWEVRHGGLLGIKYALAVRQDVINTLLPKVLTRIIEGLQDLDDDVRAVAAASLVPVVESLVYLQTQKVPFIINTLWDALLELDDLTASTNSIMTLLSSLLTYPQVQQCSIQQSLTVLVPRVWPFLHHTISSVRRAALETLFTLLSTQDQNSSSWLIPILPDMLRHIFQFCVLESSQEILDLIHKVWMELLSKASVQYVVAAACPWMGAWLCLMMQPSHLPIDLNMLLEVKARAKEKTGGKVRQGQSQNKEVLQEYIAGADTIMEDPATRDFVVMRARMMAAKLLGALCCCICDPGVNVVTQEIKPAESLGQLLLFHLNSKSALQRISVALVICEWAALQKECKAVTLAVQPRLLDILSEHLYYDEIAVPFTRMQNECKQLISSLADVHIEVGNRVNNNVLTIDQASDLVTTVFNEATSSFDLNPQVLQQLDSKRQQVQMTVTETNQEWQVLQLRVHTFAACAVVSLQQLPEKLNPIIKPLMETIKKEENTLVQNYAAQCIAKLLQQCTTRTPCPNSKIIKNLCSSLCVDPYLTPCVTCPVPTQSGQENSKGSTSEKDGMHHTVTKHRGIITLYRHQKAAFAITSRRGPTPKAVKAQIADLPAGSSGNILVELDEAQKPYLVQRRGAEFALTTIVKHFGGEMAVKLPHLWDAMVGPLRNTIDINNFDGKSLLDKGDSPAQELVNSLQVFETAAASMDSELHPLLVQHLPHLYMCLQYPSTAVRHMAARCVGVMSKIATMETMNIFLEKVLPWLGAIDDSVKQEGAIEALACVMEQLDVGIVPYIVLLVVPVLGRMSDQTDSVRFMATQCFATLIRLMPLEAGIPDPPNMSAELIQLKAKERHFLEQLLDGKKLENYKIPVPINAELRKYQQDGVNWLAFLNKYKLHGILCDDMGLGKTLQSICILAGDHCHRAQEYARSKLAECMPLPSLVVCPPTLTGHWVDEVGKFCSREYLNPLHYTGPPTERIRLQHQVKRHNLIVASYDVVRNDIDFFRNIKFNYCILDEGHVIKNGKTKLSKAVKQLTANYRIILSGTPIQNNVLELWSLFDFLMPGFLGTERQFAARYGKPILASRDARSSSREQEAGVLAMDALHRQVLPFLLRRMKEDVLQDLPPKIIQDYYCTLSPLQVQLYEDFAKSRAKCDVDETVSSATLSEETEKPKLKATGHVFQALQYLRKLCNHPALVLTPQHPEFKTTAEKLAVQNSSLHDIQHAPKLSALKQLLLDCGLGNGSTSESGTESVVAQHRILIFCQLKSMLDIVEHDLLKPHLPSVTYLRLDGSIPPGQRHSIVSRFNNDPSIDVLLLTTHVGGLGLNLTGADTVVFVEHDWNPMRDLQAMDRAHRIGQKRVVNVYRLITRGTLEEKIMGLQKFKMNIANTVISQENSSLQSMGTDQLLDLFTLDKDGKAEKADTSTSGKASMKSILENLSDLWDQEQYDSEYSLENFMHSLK
inactive: ibrutinib -0.016 | [1] -0.003 | ralimetinib 0.01 | [2] -0.008 | [3] 0.003 | [4] 0.018 | [5] 0.023 | [6] 0 | [7] 0.025 | [8] -0.012

CCDC25 (UniProt Q86WR0)
inactive: ibrutinib 0.023 | [1] -0.006 | ralimetinib -0.018 | [2] -0.013 | [3] 0.017 | [4] -0.042 | [5] -0.022 | [6] 0.03 | [7] -0.002 | [8] 0

CCNH (UniProt P51946)
Chain of UniProt P51946 (P51946 whole entry, looked up): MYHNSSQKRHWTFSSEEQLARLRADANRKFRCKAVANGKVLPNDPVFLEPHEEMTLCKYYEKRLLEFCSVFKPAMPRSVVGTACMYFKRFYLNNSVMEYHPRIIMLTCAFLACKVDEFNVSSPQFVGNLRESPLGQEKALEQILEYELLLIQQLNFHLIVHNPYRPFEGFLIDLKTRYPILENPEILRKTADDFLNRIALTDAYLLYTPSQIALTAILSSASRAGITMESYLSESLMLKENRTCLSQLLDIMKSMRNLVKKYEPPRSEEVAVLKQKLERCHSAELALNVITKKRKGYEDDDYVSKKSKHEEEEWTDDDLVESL
inactive: ibrutinib 0.018 | [1] -0.149 | ralimetinib -0.001 | [2] -0.064 | [3] -0.058 | [4] -0.044 | [5] -0.025 | [6] -0.044 | [7] 0.018 | [8] -0.016

CDC123 (UniProt O75794)
inactive: ibrutinib 0.025 | [1] 0.022 | ralimetinib 0.06 | [2] 0.008 | [3] 0.027 | [4] 0.045 | [5] 0.016 | [6] -0.071 | [7] 0.031 | [8] 0.003

CDK16 isoform 2 (UniProt Q00536)
inactive: ibrutinib 0.025 | [1] 0.28 | ralimetinib 0.016 | [2] 0.009 | [3] -0.089 | [4] -0.023 | [5] -0.007 | [6] -0.037 | [7] -0.024 | [8] -0.141

CCDC51 (UniProt Q96ER9)
inactive: ibrutinib 0.056 | [1] 0.011 | ralimetinib -0.012 | [2] 0.036 | [3] -0.011 | [4] 0.025 | [5] 0.011 | [6] -0.013 | [7] 0.033 | [8] 0.013

CHAC2 (UniProt Q8WUX2)
Chain of UniProt Q8WUX2 (Q8WUX2 whole entry, looked up): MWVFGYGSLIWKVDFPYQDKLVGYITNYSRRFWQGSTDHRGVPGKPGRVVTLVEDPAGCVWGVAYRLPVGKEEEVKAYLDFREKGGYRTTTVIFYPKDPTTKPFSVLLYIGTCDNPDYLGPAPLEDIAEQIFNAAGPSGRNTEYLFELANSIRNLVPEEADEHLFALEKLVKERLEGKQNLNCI
inactive: ibrutinib -0.064 | [1] -0.014 | ralimetinib -0.01 | [2] 0.043 | [3] -0.118 | [4] -0.026 | [5] -0.048 | [6] -0.016 | [7] 0.017 | [8] -0.031

CDK1 (UniProt P06493)
inactive: ibrutinib -0.071 | ralimetinib 0.018 | [2] -0.037 | [3] -0.026 | [4] -0.029 | [5] 0.01 | [6] 0.033 | [7] 0.011 | [8] 0
active: [1] 0.433

AURKA (UniProt O14965)
inactive: ibrutinib 0.348 | [1] 0.144 | ralimetinib -0.042 | [2] 0.037 | [3] -0.051 | [4] 0.034 | [5] -0.039 | [6] -0.042 | [7] -0.005 | [8] 0.007
